From PubChem BioAssay (EPA / NIEHS)
Activity calls are given as the source filed them. How the source made its calls: active means hit-call score of the fitted dose curve at least 0.9, where 1 is the maximum; inactive means score below 0.9.

Molecular target: Transcriptional activator Myb (Homo sapiens) (UniProt P10242)
Test: ATG_Myb_CIS: Attagene CIS-FACTORIAL HepG2 Assay for human Myeloblastosis (Myb) Proto-Oncogene Transcription Factor (AID 2282986)
Conditions: HepG2 Attagene CIS-FACTORIAL Myb reporter transcription; actives raise or lower the signal
Experimental: ATG_CIS is a cell-based, multiplexed-readout assay that uses HepG2, a human liver cell line, with measurements taken at 24 hours after chemical dosing in a 24-well plate.ATG_Myb_CIS is one of 52 assay component(s) measured or calculated from the ATG_CIS assay. It is designed to make measurements of mRNA induction, a form of inducible reporter, as detected with fluorescence intensity signals by Reverse transcription polymerase chain reaction (RT-PCR) and Capillary electrophoresis technology.Data from the assay component ATG_Myb_CIS was analyzed into 1 assay endpoint. This assay endpoint, ATG_Myb_CIS, was analyzed with bidirectional fitting relative to DMSO as the negative control and baseline of activity. Using a type of inducible reporter, measures of mRNA for gain or loss-of-signal activity can be used to understand the reporter gene at the transcription factor-level as they relate to the gene MYB. Furthermore, this assay endpoint can be referred to as a primary readout, because this assay has produced multiple assay endpoints where this one serves a reporter gene function. To generalize the intended target to other relatable targets, this assay endpoint is annotated to the dna binding intended target family, where the subfamily is MYB proteins.
Human liver HepG2 cells are transiently transfected with multiple reporter transcription units (MRTUs) in 6-well plates using FuGene 6 reagent (Roche; 3 ml FuGene/1 mg DNA). The MRTU constructs are regulated by a cis-regulating element (promoter). […] A major difference between the CIS and TRANS system is that in CIS activities of endogenous TFs are measured, whereas the TRANS assay evaluates changes in activities of exogenous, chimeric NR-Gal4 proteins. […] At the end of 24 hour incubation, total RNA was isolated using TriZol reagent (Invitrogen). The isolated RNA is then reverse-transcribed using oligo(dT) primer and Mo-MLV reverse transcriptase (Invitrogen) with DNAse I (Ambion) treatment for 30 min. The one-tenth of the produced cDNA was amplified by PCR using Taq DNA polymerase (Invitrogen) and two reporter sequence-specific primers. The PCR products were fluorescently labeled by primer extension with 6-arboxyfluorescein (6-FAM) 5'-labeled reporter sequence-specific primer (2 min at 95 C, 20 s at 68 C and 10 min at 72 C) and these products were digested with 5U of HpaI (New England Biolabs) for 2h at 37 C. The fragments were purified using Qiaquick PCR columns (Qiagen), analyzed on an ABI 3130xL genetic analyzer (Applied Biosystems) with peak positions identified by using a set of X-rhodamine (ROX)-labeled MapMarker1000 molecular weight standards (BioVentures). The raw capillary electrophoresis data was processed using Attagraph software (Attagene).

Sequence of Transcriptional activator Myb (Homo sapiens) (P10242 whole entry, looked up): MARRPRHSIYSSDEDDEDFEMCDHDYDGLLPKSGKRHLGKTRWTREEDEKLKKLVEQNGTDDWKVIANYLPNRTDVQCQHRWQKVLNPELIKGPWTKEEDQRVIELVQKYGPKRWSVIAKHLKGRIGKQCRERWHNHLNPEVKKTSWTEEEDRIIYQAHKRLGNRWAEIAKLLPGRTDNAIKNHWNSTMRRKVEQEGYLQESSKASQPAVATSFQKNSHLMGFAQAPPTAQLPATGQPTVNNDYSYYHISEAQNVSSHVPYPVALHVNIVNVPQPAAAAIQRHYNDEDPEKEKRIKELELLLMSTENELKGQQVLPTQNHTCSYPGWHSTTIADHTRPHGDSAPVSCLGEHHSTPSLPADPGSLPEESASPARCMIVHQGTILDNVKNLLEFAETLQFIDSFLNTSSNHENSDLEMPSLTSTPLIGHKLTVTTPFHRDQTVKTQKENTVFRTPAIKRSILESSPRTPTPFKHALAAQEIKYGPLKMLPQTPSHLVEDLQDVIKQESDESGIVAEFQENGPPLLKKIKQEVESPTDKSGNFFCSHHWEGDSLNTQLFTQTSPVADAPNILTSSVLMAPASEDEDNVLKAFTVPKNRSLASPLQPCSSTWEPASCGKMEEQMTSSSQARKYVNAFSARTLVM

| SMILES | outcome | AC50 |
| --- | --- | --- |
| CCOP(=S)(OCC)SCS(=O)(=O)C(C)(C)C | inactive |  |
| C=CCOC(N)=O | inactive |  |
| CCOC(=O)OC1=C(c2cc(C)ccc2C)C(=O)NC12CCC(OC)CC2 (stereo not given) | inactive |  |
| [F][Sn]([c]1ccccc1)([c]1ccccc1)[c]1ccccc1 |  | 2.24 µM (active) |
| CNC(=O)N(C)c1nc2ccccc2s1 | inactive |  |
| C=C(C)[C@@H]1CC=C(C=O)CC1 | inactive |  |
| C=CC(F)(C(F)(F)F)C(F)(F)C(F)(F)F (stereo not given) | inactive |  |
| C[CH2][Hg][S]c1ccccc1C(=O)O |  | 3.89 µM (active) |
| Clc1cccc(Cl)c1 | inactive |  |
| O=C1c2ccccc2C(=O)C1C(=O)C(c1ccccc1)c1ccc(Cl)cc1 (stereo not given) |  | 173 µM (active) |
| Cc1cc(SCc2sc(-c3ccc(C(F)(F)F)c(F)c3)nc2C)ccc1OCC(=O)O | inactive |  |
| CC(c1ccc(O)cc1)c1ccc(O)cc1 | inactive |  |
| CCCSP(=S)(OCC)Oc1ccc(Cl)cc1Cl (stereo not given) | inactive |  |
| ClCc1ccccc1CCl | inactive |  |
| O=NN1CCCCCCC1 | inactive |  |
| N#CS | inactive |  |
| BrCCCCBr | inactive |  |
| CCOC(=O)Cc1ccccc1 | inactive |  |
| O=[N+]([O-])c1c2ccccc2cc2ccccc12 | inactive |  |
| CCCCOC(=O)COC(=O)c1ccccc1C(=O)OCCCC | inactive |  |

| SMILES | outcome | AC50 |
| --- | --- | --- |
| N#CCC#N | inactive |  |
| Oc1cccc(-c2ccccc2)c1 | inactive |  |
| Brc1ccc(Br)cc1 | inactive |  |
| O=[N+]([O-])c1cc([As](=O)(O)O)ccc1O | inactive |  |
| Oc1c(Br)cc(Br)cc1Br | inactive |  |
| Cc1cc(Cl)ccc1OC(C)C(=O)O (stereo not given) | inactive |  |
| CCCCS(=O)(=O)Cl | inactive |  |
| O=CCCl | inactive |  |
| CC1CC(=O)O1 (stereo not given) | inactive |  |
| [Cl][Sn]([c]1ccccc1)([c]1ccccc1)[c]1ccccc1 |  | 1.53 µM (active) |
| O=C=Nc1ccc(Cl)cc1 | inactive |  |
| OCCCCO | inactive |  |
| CN(N=O)C(N)=O | inactive |  |
| COc1nn(C(=O)NS(=O)(=O)c2ccccc2OC(F)(F)F)c(=O)n1C | inactive |  |
| OCC(c1ccc(Cl)cc1)c1ccc(Cl)cc1 | inactive |  |
| C=CC(=O)OCC(COC(=O)C=C)(COC(=O)C=C)COC(=O)C=C |  | 24.5 µM (active) |
| CCOC(=O)CC(=O)CCl | inactive |  |
| CCCCN(CCCC)C(=S)S |  | 100 µM (active) |
| CCCCOP(=O)(CCCC)OCCCC | inactive |  |
| CCOC(=O)C(SP(=S)(OC)OC)c1ccccc1 (stereo not given) | inactive |  |
